Results on 14 compounds are retold here after PubChem BioAssay (EPA / NIEHS).

The structures appear in SMILES notation. The source made the active and inactive calls. How the source made its calls: active means hit-call score of the fitted dose curve at least 0.9, where 1 is the maximum; inactive means score below 0.9.

As usually defined, the AC50 is the concentration giving half of the maximal activity seen.

Read-out in the experiment: DNA damage-inducible transcript 3 (DDIT3), DDIT3 (gene 1649)
Description: LTEA_HepaRG_DDIT3: Life Technologies and Expression Analysis (LTEA) Assay for DNA damage-inducible transcript 3 (DDIT3) using HepaRG (AID 2283488). The following applies: mRNA level, 48 h; actives raise or lower the signal. The procedure:
LTEA_HepaRG is a cell based, multiplexed-readout assay that uses HepaRG, a human liver cell line, with measurements taken at 48 hours after chemical dosing on a 96-well plate.LTEA_HepaRG_DDIT3 is one of 102 assay component(s) measured in the LTEA HepaRG cell culture assay. It is a marker of Oxidative Stress.Data from the assay component LTEA_HepaRG_DDIT3 was analyzed into 1 endpoint. This assay endpoint, LTEA_HepaRG_DDIT3, was analyzed with bidirectional fitting relative to DMSO as the negative control and baseline of activity. Using a type of inducible reporter, measures of mRNA induction for gain or loss-of-signal activity can be used to understand regulation of transcription factor activity. To generalize the intended target to other relatable targets, this assay endpoint is annotated to the dna binding intended target family, where the subfamily is basic leucine zipper.
A total of 1060 chemcials from the ToxCast library were tested in eight-point concentration-response experiments. Cell culture and cytotoxicity assays were conducted at Thermo Fisher Scientific's Custom Services facility (Madison, WI). A single lot of human HepaRG cells (Thermo Fisher Scientific, Frederick, MD) was used for the cell culture experiments. 96-well format collagen type I coated plates of human HepaRG cells were prepared using established methods. Briefly, cryopreserved HepaRG cells were thawed, plated at a density of approximately 100,000 cells/well in HepaRG Thaw, Plate, and General Purpose media (HPRG770, Thermo Fisher Scientific), and incubated for 48 hours. 0.5% DMSO was selected as vehicle control to balance the requisite need of DMSO in HepaRG cultures to maintain differentiation (for example, baseline metabolism, proportions of hepatocytes vs. cholangiocytes), while enabling further hepatic receptor pathway activation (for example, PXR and CAR) in response to chemical exposure. 48 hours after plating, the culture medium was replaced with HepaRG Serum-Free Incudtion Media. Cells were exposed to each test chemical in duplicate and maintained in CO2 incubators for another 48 hours. Chemical plates were thawed to room temperature and 200x concentrations of treatment groups were prepared. 8-point conentration-reponse curves were made with the highest exposure at 100 uM, followed by half-log dilutions, all in 0.5% DMSO. Each test plate contained variouse controls, induction positive controls (1mM phenobarbital), cytotoxicity positive controls ([…] aflatoxin B1), vehicle controls (0.5% DMSO), and total lysis controls (0.5% DMSO). Cell morphology images were taken using an Essen IncuCyte FLR automated microscope, with six 96-well plates imaged in about 24 minutes. Images were captured and exported and JPEG files. Spent culture media was transfered to black-well plates for the LDH assay, and remaining media was sorted at -80 C for later use. Cells were treated with RLT buffer and frozen until shipped for gene expression analysis. Total RNA was isolated from the cell suspension in 75 uL of Buffer RLT (Qiagen, Germantown, MD 20874) by Quintiles/Expression Analysis (Durham, NC) using a custom isolation procedure. Total RNA from each plate well was transferred to a preamplification plate. Fluidigm's 96.96 Dynamic ArrayTM (Fluidigm, Amsterdam, the Netherlands) technology was used for gene expression analyses by quantitative reverse transcription polymerase chain reaction (qRT-PCR, performed by Quintiles/Expression Analysis, Durham, NC)89. Standard TaqManTM Assays (Applied Biosystems/ThermoFisher Scientific, Foster City, CA) were used to assess the expression of 93 genes selected based on their selectivity and sensitivity to important hepatic receptors known to be modulated by environmental chemicals; importance in human hepatocyte functionality; and hepatotoxicity. […]
Consider `O=C(O)C1(c2ccc3c(c2)OC[C@H](Cc2ccc(-c4ccccc4)cc2)[C@H]3O)CCCC1`, for which the AC50 was 50 µM (active).
Take `Oc1c(Cl)cc(Cl)cc1Cl`: the outcome was inactive.
Same read-out and setting: the same measure for `OCCN(CCO)CCO`: “inactive”; for `CC(C)(C)c1ccccc1O`: “inactive”; for `Oc1cc(Cl)c(Cl)cc1Cl`: “inactive”.
Turning to `Cc1cc(C)cc(C)c1`, the compound was called inactive.
On the same count and under the same terms, the same measure for `Clc1cccc(Cl)c1`: “inactive”.
For the compound `CCCCCCCCCCCCc1cccc(S(=O)(=O)O)c1`, the AC50 was 45 µM (active).
As to `COc1ccccc1N`, the compound was classed as inactive.
The same measure, in the same setting: the same measure for `N#Cc1cccnc1`: “inactive”; for `O=C(N[C@H]1CN2CCC1CC2)c1ccc2c(c1)OCCO2`: “inactive”.
On the same count and under the same terms, next, `CC(C)O.CC(C)O.OCCN(CCO)CCO.OCCN(CCO)CCO.[Ti]`: “inactive”.
Same read-out and setting: the same measure for `Clc1cccc(Cl)c1Cl`: “inactive”; for `CN(C)C(=S)S`: “inactive”.
